# Measured values: paper PMC7862700, “An all-to-all approach to the identification of sequence-specific readers for epigenetic DNA modifications on cytosine”
# Columns and labels:
# Test in all cases: DAPPL (digital affinity profiling via proximity ligation, sequencing); 10 mM Tris-HCl pH 7.5, 50 mM NaCl, 1 mM DTT, 4% glycerol, room temperature, 30 min; GST-TFs on glutathione beads, 16-mer random dsDNA library, 0.1% formaldehyde crosslink after washing; high values mean tight binding
# [1] = target: T1, FLI1 (Homo sapiens, UniProt Q01543 1-452); conditions: protein: recombinant; tags: N-terminal GST; dsDNA, one strand shown
# T1 sequence: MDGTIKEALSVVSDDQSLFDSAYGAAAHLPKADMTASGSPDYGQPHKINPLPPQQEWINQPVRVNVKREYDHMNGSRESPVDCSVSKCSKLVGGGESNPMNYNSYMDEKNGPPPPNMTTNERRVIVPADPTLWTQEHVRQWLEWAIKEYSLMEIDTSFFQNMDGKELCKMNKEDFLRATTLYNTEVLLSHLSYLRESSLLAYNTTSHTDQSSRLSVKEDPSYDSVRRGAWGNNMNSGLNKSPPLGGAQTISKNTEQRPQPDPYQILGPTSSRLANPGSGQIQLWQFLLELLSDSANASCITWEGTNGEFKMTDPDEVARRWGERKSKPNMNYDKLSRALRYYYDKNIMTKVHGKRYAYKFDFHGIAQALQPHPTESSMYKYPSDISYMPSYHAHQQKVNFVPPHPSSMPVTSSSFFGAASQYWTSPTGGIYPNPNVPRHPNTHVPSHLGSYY
# In short: (§1)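 Yeast served to express human transcription factors as GST fusions, which were then captured on glutathione beads and labelled with DNA barcodes. Pooled with a tag-only sample, they were incubated with 200 nmole of a 16-mer random double-stranded DNA library for 30 min at room temperature in Tris/NaCl/DTT/glycerol buffer, washed, crosslinked with 0.1% formaldehyde, ligated by proximity, amplified by PCR and sequenced. Dividing each hexamer's read frequency for a factor by its frequency for the tag-only sample gives the binding signal.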
# [2] = target: T2, ELK1 (Homo sapiens, UniProt P19419 1-428); conditions: protein: recombinant; tags: N-terminal GST; dsDNA, one strand shown
# T2 sequence: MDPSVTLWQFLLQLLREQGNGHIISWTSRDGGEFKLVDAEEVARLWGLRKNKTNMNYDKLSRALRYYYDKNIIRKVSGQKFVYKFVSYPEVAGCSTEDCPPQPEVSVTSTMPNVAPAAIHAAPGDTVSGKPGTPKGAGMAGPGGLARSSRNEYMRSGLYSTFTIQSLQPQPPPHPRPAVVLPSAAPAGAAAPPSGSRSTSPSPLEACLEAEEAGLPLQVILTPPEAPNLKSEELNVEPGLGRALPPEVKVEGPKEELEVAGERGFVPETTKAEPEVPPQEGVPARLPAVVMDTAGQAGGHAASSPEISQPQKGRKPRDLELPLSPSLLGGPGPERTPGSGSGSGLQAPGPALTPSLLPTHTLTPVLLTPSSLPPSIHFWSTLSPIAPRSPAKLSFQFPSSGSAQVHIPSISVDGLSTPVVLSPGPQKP
# In short: as §1
# [3] = target: T3, GABPA (Homo sapiens, UniProt Q06546 1-454); conditions: protein: recombinant; tags: N-terminal GST; dsDNA, one strand shown
# T3 sequence: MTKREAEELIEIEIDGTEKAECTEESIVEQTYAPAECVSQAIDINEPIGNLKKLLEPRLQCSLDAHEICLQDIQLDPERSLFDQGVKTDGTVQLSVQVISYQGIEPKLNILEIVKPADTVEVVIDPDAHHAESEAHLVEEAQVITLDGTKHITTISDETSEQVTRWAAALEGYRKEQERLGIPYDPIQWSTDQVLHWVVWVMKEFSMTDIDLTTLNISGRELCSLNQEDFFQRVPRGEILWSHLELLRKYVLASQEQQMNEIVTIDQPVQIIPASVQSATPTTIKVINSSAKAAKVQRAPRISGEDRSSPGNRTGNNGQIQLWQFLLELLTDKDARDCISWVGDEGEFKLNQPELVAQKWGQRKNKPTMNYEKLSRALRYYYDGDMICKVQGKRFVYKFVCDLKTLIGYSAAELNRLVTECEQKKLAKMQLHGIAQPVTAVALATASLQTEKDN
# In short: as §1
# [4] = target: T4, ERG (Homo sapiens, UniProt P11308 1-479); conditions: protein: recombinant; tags: N-terminal GST; dsDNA, one strand shown
# T4 sequence: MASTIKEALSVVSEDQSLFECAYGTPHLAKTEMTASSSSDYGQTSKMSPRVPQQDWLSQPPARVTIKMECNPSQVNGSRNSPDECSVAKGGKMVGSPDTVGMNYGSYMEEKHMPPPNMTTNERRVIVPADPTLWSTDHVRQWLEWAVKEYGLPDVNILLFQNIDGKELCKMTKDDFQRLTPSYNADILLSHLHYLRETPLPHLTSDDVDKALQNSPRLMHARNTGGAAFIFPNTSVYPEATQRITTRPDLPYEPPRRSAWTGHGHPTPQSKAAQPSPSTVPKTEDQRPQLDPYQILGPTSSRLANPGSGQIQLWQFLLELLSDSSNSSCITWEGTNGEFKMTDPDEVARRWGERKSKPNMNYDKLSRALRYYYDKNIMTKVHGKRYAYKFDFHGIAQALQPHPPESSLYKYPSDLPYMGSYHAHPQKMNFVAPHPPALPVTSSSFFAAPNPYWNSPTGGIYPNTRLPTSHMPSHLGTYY
# In short: as §1
# [5] = target: ELF1 (Homo sapiens, UniProt P32519 1-619); conditions: protein: recombinant; tags: N-terminal GST; dsDNA, one strand shown
# ELF1, sequence (P32519 whole entry): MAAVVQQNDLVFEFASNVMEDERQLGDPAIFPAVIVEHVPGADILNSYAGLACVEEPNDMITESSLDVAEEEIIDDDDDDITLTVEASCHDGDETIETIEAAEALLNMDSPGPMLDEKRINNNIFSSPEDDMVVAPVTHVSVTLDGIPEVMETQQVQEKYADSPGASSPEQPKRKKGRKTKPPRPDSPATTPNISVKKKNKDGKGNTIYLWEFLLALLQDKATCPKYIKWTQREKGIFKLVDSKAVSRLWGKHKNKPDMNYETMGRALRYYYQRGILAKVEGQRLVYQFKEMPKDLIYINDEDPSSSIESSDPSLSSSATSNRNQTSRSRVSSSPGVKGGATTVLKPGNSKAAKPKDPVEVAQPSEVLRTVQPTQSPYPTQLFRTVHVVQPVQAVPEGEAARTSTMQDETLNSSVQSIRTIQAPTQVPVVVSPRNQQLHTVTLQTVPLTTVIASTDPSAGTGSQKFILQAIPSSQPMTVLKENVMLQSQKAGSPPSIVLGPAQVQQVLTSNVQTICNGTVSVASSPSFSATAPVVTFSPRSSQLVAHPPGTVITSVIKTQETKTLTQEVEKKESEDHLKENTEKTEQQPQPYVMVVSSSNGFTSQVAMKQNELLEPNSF
# In short: as §1
# [6] = target: T5, EHF (Homo sapiens, UniProt Q9NZC4 1-300); conditions: protein: recombinant; tags: N-terminal GST; dsDNA, one strand shown
# T5 sequence: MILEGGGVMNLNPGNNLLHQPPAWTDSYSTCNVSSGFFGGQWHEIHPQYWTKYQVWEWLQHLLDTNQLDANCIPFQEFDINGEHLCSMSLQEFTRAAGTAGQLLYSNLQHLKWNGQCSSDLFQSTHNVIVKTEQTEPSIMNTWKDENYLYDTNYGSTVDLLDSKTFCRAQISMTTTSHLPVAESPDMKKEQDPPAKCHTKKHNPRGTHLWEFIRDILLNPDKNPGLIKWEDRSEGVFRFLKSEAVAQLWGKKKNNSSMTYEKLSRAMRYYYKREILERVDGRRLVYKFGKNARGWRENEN
# In short: as §1
# [7] = target: SPI1 (Homo sapiens, UniProt P17947 1-270); conditions: protein: recombinant; tags: N-terminal GST; dsDNA, one strand shown
# In short: as §1
# [8] = target: SPIB (Homo sapiens, UniProt Q01892 1-262); conditions: protein: recombinant; tags: N-terminal GST; dsDNA, one strand shown
# SPIB, sequence (Q01892 whole entry): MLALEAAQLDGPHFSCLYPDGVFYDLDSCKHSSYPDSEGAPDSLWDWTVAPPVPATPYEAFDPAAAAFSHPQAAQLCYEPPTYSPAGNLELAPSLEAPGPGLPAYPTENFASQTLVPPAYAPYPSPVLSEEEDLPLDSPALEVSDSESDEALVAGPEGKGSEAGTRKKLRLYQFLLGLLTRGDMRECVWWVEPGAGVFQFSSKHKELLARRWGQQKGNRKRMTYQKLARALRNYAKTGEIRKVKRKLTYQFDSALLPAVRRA
# In short: as §1
# [9] = target: T6, ELK3 (Homo sapiens, UniProt P41970 1-407); conditions: protein: recombinant; tags: N-terminal GST; dsDNA, one strand shown
# T6 sequence: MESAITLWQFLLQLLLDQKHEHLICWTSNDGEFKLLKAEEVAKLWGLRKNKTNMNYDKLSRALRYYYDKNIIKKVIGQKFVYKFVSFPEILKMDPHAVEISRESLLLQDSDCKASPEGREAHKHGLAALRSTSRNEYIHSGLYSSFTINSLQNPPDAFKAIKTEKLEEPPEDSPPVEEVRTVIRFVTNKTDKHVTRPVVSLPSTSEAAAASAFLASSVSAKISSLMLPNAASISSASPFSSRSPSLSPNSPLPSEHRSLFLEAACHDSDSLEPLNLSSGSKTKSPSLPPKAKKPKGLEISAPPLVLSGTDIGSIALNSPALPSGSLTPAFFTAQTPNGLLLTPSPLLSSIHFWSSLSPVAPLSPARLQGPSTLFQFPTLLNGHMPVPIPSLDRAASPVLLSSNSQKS
# In short: as §1
# [10] = target: T7, FEV (Homo sapiens, UniProt Q99581 1-238); conditions: protein: recombinant; tags: N-terminal GST; dsDNA, one strand shown
# T7 sequence: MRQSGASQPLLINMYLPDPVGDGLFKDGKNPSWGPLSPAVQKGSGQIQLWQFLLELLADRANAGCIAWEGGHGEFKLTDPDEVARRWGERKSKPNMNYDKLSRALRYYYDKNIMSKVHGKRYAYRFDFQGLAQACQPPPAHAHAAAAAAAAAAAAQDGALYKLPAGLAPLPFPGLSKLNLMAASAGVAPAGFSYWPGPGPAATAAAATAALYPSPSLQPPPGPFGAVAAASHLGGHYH
# In short: as §1
# [11] = target: ETV5 (Homo sapiens, UniProt P41161 1-510); conditions: protein: recombinant; tags: N-terminal GST; dsDNA, one strand shown
# ETV5, sequence (P41161 whole entry): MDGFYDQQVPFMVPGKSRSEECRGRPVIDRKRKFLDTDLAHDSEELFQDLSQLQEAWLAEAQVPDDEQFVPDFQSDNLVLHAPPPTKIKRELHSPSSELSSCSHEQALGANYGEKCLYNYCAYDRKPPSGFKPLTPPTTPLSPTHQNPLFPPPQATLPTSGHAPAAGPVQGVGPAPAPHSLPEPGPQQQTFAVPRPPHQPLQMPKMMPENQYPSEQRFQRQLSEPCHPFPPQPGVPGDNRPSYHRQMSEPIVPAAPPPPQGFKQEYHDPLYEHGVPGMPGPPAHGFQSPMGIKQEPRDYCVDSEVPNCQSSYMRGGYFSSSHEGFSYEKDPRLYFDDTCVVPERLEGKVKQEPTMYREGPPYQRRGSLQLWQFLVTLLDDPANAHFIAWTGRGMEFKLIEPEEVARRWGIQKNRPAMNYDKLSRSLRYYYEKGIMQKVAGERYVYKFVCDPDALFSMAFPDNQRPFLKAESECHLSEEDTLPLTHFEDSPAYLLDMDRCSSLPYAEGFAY
# In short: as §1
# [12] = target: HSF1 (Homo sapiens, UniProt Q00613 1-529); conditions: protein: recombinant; tags: N-terminal GST; chain copies: 3; dsDNA, one strand shown
# HSF1, sequence (Q00613 whole entry): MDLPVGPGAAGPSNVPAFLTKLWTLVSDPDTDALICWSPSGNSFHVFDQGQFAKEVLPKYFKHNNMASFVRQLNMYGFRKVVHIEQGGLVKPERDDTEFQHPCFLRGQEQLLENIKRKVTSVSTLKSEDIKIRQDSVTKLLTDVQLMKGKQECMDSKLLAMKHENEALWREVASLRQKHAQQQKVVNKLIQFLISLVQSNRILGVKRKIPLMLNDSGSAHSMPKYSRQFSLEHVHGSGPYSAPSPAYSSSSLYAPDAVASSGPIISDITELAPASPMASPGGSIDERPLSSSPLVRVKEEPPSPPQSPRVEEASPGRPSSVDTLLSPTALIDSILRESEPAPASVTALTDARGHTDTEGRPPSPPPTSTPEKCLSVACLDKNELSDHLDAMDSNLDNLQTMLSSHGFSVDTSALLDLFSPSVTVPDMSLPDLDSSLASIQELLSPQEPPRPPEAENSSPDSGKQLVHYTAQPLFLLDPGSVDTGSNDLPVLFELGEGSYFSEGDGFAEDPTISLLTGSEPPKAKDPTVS
# In short: as §1
# [13] = target: T8, SPIC (Homo sapiens, UniProt Q8N5J4 1-248); conditions: protein: recombinant; tags: N-terminal GST; dsDNA, one strand shown
# T8 sequence: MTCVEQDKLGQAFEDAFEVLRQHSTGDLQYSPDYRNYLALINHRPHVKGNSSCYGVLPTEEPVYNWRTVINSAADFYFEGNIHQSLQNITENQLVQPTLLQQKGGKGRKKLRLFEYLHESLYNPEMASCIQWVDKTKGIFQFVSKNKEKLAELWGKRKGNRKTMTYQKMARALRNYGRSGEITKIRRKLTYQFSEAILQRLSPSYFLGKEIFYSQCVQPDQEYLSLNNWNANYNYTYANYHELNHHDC
# In short: as §1
# [14] = target: ELF4 (Homo sapiens, UniProt Q99607 1-663); conditions: protein: recombinant; tags: N-terminal GST; dsDNA, one strand shown
# ELF4, sequence (Q99607 whole entry): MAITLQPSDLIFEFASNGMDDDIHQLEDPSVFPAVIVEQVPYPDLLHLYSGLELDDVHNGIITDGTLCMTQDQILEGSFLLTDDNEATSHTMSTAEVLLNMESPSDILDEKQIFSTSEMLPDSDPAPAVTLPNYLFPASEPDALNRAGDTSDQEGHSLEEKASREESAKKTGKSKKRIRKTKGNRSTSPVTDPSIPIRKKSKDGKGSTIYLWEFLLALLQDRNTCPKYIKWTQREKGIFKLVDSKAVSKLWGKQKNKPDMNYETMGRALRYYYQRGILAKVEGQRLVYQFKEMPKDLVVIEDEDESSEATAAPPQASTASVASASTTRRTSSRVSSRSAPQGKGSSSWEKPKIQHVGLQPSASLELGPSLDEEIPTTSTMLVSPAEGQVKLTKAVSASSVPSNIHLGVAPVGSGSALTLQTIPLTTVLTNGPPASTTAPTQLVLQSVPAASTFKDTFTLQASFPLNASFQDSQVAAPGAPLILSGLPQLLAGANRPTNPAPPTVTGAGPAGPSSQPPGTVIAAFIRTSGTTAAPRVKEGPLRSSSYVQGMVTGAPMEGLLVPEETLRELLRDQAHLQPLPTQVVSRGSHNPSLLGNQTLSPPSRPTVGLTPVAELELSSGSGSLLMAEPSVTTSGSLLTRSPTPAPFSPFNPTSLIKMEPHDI
# In short: as §1
# [15] = target: T9, ELK4 (Homo sapiens, UniProt P28324-2 1-405); conditions: protein: recombinant; tags: N-terminal GST; dsDNA, one strand shown
# T9 sequence: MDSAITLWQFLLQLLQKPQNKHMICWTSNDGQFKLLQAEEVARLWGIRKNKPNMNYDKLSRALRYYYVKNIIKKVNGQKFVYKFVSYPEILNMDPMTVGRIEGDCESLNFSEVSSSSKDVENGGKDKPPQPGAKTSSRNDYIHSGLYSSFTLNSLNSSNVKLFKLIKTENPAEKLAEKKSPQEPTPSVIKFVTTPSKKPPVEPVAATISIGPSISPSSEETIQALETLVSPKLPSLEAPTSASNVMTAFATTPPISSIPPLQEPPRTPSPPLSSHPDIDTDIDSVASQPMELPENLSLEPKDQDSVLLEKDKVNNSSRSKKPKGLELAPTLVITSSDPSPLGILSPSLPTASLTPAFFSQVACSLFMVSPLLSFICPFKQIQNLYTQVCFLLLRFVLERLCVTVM
# In short: as §1
# [16] = target: T10, ETV2 (Homo sapiens, UniProt O00321 1-342); conditions: protein: recombinant; tags: N-terminal GST; dsDNA, one strand shown
# T10 sequence: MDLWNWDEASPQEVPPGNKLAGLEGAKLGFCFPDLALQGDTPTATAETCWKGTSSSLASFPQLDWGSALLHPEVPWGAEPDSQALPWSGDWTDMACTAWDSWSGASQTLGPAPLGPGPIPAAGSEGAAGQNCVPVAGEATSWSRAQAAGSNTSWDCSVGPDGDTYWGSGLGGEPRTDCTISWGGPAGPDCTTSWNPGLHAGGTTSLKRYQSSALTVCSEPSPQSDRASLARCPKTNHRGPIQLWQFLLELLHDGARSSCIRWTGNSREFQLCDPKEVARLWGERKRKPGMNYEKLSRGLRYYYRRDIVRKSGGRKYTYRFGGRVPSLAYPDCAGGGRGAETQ
# In short: as §1
# [17] = target: T11, ELF3 (Homo sapiens, UniProt P78545 1-371); conditions: protein: recombinant; tags: N-terminal GST; dsDNA, one strand shown
# T11 sequence: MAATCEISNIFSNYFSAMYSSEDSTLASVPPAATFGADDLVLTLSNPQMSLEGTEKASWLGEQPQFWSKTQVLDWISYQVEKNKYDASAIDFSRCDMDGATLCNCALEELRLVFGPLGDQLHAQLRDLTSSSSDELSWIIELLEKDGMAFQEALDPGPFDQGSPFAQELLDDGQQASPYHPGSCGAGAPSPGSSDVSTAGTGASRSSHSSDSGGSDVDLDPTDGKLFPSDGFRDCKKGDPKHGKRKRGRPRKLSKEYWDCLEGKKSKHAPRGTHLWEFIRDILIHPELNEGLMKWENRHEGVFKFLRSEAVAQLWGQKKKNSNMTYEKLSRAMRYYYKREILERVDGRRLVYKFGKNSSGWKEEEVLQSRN
# In short: as §1
# [18] = target: CRX (Homo sapiens, UniProt O43186 1-299); conditions: protein: recombinant; tags: N-terminal GST; dsDNA, one strand shown
# CRX, sequence (O43186 whole entry): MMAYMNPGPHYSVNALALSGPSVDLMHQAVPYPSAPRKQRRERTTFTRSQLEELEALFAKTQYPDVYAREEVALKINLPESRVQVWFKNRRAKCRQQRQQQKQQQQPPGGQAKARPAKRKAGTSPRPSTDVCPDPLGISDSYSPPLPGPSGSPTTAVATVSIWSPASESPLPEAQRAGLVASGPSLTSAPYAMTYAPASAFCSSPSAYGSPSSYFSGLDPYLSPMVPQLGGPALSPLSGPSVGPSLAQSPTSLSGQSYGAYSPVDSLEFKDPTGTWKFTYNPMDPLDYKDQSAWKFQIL
# In short: as §1
# [19] = target: ETV1 (Homo sapiens, UniProt P50549 1-477); conditions: protein: recombinant; tags: N-terminal GST; dsDNA, one strand shown
# ETV1, sequence (P50549 whole entry): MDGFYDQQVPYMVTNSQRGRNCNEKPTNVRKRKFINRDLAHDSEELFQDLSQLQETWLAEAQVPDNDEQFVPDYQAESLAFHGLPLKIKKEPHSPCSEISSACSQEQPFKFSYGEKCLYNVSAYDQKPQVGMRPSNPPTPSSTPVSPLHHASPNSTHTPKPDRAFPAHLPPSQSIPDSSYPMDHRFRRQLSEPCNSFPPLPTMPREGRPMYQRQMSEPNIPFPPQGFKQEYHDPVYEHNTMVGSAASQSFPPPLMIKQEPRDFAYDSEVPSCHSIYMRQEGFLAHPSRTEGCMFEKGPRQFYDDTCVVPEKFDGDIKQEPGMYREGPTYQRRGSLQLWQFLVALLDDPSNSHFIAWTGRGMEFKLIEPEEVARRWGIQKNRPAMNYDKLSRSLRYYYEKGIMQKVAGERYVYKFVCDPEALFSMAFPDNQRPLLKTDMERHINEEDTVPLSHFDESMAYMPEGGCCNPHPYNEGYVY
# In short: as §1
sequence,measurement,setting,value
CTTCTG,binding signal,[1],"1.48 fold enrichment (6-mer frequency, TF over GST control)"
same,binding signal,[2],"1.34 fold enrichment (6-mer frequency, TF over GST control)"
same,binding signal,[3],"1.26 fold enrichment (6-mer frequency, TF over GST control)"
same,binding signal,[4],"1.3 fold enrichment (6-mer frequency, TF over GST control)"
same,binding signal,[5],"1.34 fold enrichment (6-mer frequency, TF over GST control)"
same,binding signal,[6],"1.27 fold enrichment (6-mer frequency, TF over GST control)"
same,binding signal,[7],"1.36 fold enrichment (6-mer frequency, TF over GST control)"
same,binding signal,[8],"1.32 fold enrichment (6-mer frequency, TF over GST control)"
same,binding signal,[9],"1.4 fold enrichment (6-mer frequency, TF over GST control)"
same,binding signal,[10],"1.23 fold enrichment (6-mer frequency, TF over GST control)"
same,binding signal,[11],"1.35 fold enrichment (6-mer frequency, TF over GST control)"
same,binding signal,[12],"2.07 fold enrichment (6-mer frequency, TF over GST control)"
same,binding signal,[13],"1.39 fold enrichment (6-mer frequency, TF over GST control)"
same,binding signal,[14],"1.42 fold enrichment (6-mer frequency, TF over GST control)"
same,binding signal,[15],"1.57 fold enrichment (6-mer frequency, TF over GST control)"
same,binding signal,[16],"1.32 fold enrichment (6-mer frequency, TF over GST control)"
same,binding signal,[17],"1.29 fold enrichment (6-mer frequency, TF over GST control)"
same,binding signal,[18],"1.49 fold enrichment (6-mer frequency, TF over GST control)"
same,binding signal,[19],"1.22 fold enrichment (6-mer frequency, TF over GST control)"
